Reference: publication PMC4336329 (PLoS ONE, 2015)
About 14,000 (4.5%) of roughly 310,000 compounds showed an effect of 50% or more. Effects have a minus sign here. Many of the other results were omitted from the sample, so strong results are more common in it than they were.

Target: human ether-à-go-go-related gene (hERG) potassium channel (human, UniProt Q12809)
Assay: primary screen, population patch clamp on CHO cells stably expressing hERG; higher = less effect of the substance
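Further: peak tail current of the secondary pulse compared with the same well before compound.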

Chain of human ether-à-go-go-related gene (hERG) potassium channel (Q12809 whole entry, looked up): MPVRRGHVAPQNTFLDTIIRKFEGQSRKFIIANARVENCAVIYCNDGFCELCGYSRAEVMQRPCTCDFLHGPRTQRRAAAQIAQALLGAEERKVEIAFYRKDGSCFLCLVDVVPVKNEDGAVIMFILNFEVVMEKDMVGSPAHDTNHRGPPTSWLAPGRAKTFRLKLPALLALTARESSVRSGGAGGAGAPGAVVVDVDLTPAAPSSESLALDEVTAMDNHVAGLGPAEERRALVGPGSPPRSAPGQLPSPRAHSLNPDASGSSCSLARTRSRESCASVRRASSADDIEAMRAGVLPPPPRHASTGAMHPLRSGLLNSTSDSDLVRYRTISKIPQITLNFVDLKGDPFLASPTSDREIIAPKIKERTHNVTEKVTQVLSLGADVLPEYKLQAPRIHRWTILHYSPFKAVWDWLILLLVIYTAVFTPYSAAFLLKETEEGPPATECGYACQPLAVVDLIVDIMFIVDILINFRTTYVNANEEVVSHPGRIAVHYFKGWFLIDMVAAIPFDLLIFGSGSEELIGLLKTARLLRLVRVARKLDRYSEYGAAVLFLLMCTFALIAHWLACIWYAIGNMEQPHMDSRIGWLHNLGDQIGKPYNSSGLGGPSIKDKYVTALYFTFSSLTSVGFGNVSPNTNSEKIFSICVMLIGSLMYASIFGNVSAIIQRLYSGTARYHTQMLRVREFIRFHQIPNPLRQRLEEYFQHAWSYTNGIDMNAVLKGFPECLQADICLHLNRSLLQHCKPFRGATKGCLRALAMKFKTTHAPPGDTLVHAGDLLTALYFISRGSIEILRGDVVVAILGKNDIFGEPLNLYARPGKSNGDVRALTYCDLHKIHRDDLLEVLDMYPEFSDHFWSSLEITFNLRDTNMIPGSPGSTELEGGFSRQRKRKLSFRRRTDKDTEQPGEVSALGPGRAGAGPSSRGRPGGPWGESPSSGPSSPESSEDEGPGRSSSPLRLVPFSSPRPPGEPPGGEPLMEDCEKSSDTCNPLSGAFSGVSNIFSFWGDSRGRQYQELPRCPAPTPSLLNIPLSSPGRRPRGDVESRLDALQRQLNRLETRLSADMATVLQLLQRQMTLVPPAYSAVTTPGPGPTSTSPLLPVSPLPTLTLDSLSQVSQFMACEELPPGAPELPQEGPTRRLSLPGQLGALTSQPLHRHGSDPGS

SMILES	hERG current change (%, negative = inhibition) at 10uM [%]
CC(=O)Nc1nc(C)c(CCCOc2ccc([N+](=O)[O-])cc2)c(=O)[nH]1	0.762
CCOc1ccc(C(=O)NC2CC3CCCC(C2)N3Cc2ccccc2)cc1 (stereo not shown)	-57.5
COc1cc(CNCCNC(=O)c2nonc2N)ccc1OCc1ccc(Cl)cc1.Cl	-74.4
O=C(CSc1ccc(Br)cc1)NC1CCS(=O)(=O)C1 (stereo not shown)	5.33
O=C1c2ccccc2C(=O)C1c1ccccn1	6.76
CCCNC(=O)NC(=O)CSc1nnc(-c2ccncc2)n1CC	11.6
COc1ccccc1N1CCN(CC(O)COc2ccc(S(=O)(=O)N3CCOCC3)cc2)CC1.Cl (stereo not shown)	-4.3
O=C(Nc1ccccc1N1CCN(C(=O)c2ccccc2)CC1)c1ccc(Cl)cc1	-73.2
Cc1oc2ccc(O)c(CN(C)C)c2c1C(=O)c1ccccc1	-42.4
c1ccc2nc3c(nc2c1)OCC1CCCCN31 (stereo not shown)	-14.2
Cc1ccc(-n2c(=O)cc(NCc3cccnc3)[nH]c2=O)cc1	-65.5
CCN(CC)CCCNc1nc(SC)nc2sc3c(c12)CCN(C)C3	11
C[C@H](NC(=O)[C@@H]1Cc2ccccc2CN1)C(=O)Nc1ccc2c(c1)OCCO2	3.18
Cc1nc2cc(NS(=O)(=O)c3cccc(F)c3)ccc2s1	7.97
CC(C)c1ccc(N=c2c([N+](=O)[O-])nn(-c3ccc4c(c3)OCCO4)n2O)cc1	1.98
COc1ccc(Br)cc1CNc1ccc(S(N)(=O)=O)cc1	-14.1
CCOc1ccc(C(=O)N2CCCN(C(=O)c3ccc(OCC)cc3)CC2)cc1	-71.8
COc1ccccc1N1CCN(c2ccc3ccccc3n2)CC1	-36.5
NC(=O)COC(=O)CC12CC3CC(CC(Br)(C3)C1)C2	24.6
COc1ccc(OC)c(Nc2ncnc3ccccc23)c1.Cl	-18.6
CCOC(=O)N1CCC(=NNc2ccc(S(N)(=O)=O)cc2[N+](=O)[O-])CC1	-11.8
Cc1ccc(OCC(=O)NCCc2c[nH]c3ccccc23)cc1	17.1
O=C(NCc1ccccc1)c1cccc(S(=O)(=O)N2CCOCC2)c1	0.662
Cl.O=C(O)CN1C2=NCCCN2c2ccccc21	16.1
COC(=O)c1ccc(N2CCN(C)CC2)c(NC(=O)COc2ccc(C)cc2)c1	-20
CCC(C)NS(=O)(=O)c1ccc(OCC(=O)Nc2ccc(F)cc2F)cc1 (stereo not shown)	-2.06
O=C(O)c1ccc(C2SCC(=O)N2Cc2ccccc2)cc1 (stereo not shown)	-0.7
CCOC(=O)CC1CCCCN1Cc1nc(-c2ccc(F)c(OC)c2)oc1C (stereo not shown)	-65.5

SMILES	hERG current change (%, negative = inhibition) at 10uM [%]
Cc1c(Cl)cccc1NC(=S)N1CCN(c2ccc([N+](=O)[O-])cn2)CC1	2.33
O=C1Nc2ccc(Br)cc2C1(O)c1ccc(F)cc1 (stereo not shown)	7
CN(CC(=O)Nc1ccccc1C(F)(F)F)C(=O)CCc1nc2sc3c(c2c(=O)[nH]1)CCCC3	7.94
Cc1c(C(=O)N2CCN(c3ccc([N+](=O)[O-])cc3)CC2)sc2ncn(CC(=O)N3CCOCC3)c(=O)c12	-62.2
CC(=O)Nc1ccc(CN2CCc3c([nH]c4ccccc34)C2c2ccccn2)cc1 (stereo not shown)	-38.5
Cn1c(CCC(=O)Nc2cc(S(C)(=O)=O)ccc2Cl)nc2cc(S(=O)(=O)N3CCOCC3)ccc21	-25.4
S=C(NCCN1CCOCC1)Nc1ccc(Cl)cc1Cl	-18
CC(NC(=O)c1ccc2ccccc2n1)c1ccccc1 (stereo not shown)	-6.17
CCc1cc(=O)oc2c3c(cc(OCC(=O)NCc4ccncc4)c12)OC(C)(C)CC3	-34.4
CCN(CC(=O)Nc1c(F)cccc1F)C(=O)CCNS(=O)(=O)c1ccc(C)c(C)c1	1.26
Cl.OCCNc1nc(N2CCCCC2)nc2ccccc12	-58.2
COCCN1C=C2C(=O)C(C)(OC(=O)CCC(=O)OC)C(=O)C(Br)=C2C=C1c1ccc(OC)cc1 (stereo not shown)	7.96
Cc1ccn2c(C(=O)N/N=C\c3ccccc3[N+](=O)[O-])c(C)nc2c1	-27.2
C#CCOCCOCCOCCNc1nc(N2CCN(C(=O)CCCCCCCCCCNC(=O)[C@H](CCC(=O)O)n3cc(CCCCCN)nn3)CC2)nc(N2CCN(C(=O)CCCCCCCCCCNC(=O)[C@@H]([C@H](C)O)n3cc(C)nn3)CC2)n1	20.1
Cc1ccc(NC2=NCC(=O)N2Cc2ccc3c(c2)OCO3)c(C)c1	-1.91
COc1ccccc1CC(=O)NC1CCCc2ccccc21 (stereo not shown)	-32.8
CC(=O)c1cccc(NC(=O)CSc2ccc(-c3ccco3)nn2)c1	1.79
CCOC(=O)/C(N=Nc1c(Br)cc(Br)cc1Br)=C(\C)O	6.47
c1ccc(-c2cc(N3CCOCC3)nc(-c3ccccc3)n2)cc1	-5.46
O=C(Nc1ccccc1N1CCN(C(=O)c2ccc(Cl)cc2)CC1)c1cc2ccccc2o1	-2.33
O=C(NCc1cccs1)c1cc(S(=O)(=O)N2CCOCC2)c(Cl)cc1Cl	-81.6
CCc1ccc2[nH]c(=O)c(CN(CCCN3CCOCC3)C(=O)Nc3ccccc3)cc2c1	-54.2
CCCCCOC(=O)C1=C(C)NC(=O)NC1c1ccc(N(C)C)cc1 (stereo not shown)	12.5
Cn1c(=O)c2c(SCc3cccnc3)nc(C3CC3)nc2n(C)c1=O	-9.63
CCn1cc(C(=O)O)c(=O)c2cc(F)c(N/N=C/c3ccccc3[N+](=O)[O-])cc21	-51.2
COc1ccc(CCC(=O)NC2CCCN(Cc3ccc(Cl)cc3)C2)cc1OC (stereo not shown)	-48.2
CCOc1ccc(-c2cc(C(=O)NCCCn3ccnc3)c3cc(Br)ccc3n2)cc1	7.06
